Bioassay records from PubChem BioAssay.
Akt phos inh: HTS Assay for Inhibitors of Akt Phophorylation: Primary Screen; Neuro2A IGF-stimulated pAkt S473 HTRF, 20 min; hits give low values; activity change, % for hits at 50 µM; 360,000 compounds, 0.32% hits; AID 651550, 2012; in the data active = activity change below about -80%; inconclusive = mostly about -51% to -80%
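Neuro2A cells in DMEM with 0.5% FBS, overnight at 37 deg C, given compound at single 50 µM final, then IGF (6 nM final) for 20 min at 37 deg C. Lysed; phospho-Akt Ser473 by HTRF after 24 h, 665/615 ratio.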
RXFP1 antagonist: qHTS Assay for Antagonists of the Relaxin Receptor RXFP1; Relaxin receptor 1 (Homo sapiens), Q9HBX9; HEK293-RXFP1, relaxin-stimulated cAMP HTRF, 30 min; hits give low values; activity change, negative = inhibition, % at 57.5 µM; 350,000 compounds, 0.59% hits; AID 1259400, 2018;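 active = activity change of -60% or lower, but not beyond a set lower limit; inconclusive = change between -60% and -40%, or beyond the set limit; inactive = change above -40%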
Target sequence (Q9HBX9 whole entry, looked up): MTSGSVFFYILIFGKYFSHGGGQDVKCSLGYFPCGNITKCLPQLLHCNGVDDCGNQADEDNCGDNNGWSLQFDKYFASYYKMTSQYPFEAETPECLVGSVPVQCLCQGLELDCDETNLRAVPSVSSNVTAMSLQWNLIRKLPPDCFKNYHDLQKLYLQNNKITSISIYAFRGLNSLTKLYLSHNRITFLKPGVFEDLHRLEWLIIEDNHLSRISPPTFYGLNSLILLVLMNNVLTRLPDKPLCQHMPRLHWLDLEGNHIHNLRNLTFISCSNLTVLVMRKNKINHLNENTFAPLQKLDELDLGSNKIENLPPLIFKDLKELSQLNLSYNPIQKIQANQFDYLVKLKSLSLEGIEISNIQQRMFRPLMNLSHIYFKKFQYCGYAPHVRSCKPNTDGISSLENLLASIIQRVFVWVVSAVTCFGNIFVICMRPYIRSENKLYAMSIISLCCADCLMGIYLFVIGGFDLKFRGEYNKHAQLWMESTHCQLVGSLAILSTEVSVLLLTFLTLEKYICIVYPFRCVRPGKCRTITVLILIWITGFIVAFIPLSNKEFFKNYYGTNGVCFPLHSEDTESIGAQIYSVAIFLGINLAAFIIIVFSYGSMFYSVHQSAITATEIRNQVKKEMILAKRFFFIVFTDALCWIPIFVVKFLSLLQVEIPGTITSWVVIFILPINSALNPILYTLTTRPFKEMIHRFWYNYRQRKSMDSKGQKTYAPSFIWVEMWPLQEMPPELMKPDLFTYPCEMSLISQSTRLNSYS
RXFP1 ag: qHTS Assay for Agonists of the Relaxin Receptor RXFP1; Relaxin receptor 1 (Homo sapiens), Q9HBX9; HEK293T-RXFP1 cAMP TR-FRET, 30 min; response scale: percent of porcine relaxin response, buffer zero; Potency, µM (series often up to 57.5 µM), hits mostly activators; 370,000 compounds, 0.3% hits; AID 2676, 2010; active = well fitted activation curve with a large enough effect; inconclusive = small, poorly fitted or top-dose-only effect; also: nearly all actives have a fitted effect of over 60% in size
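Agonist response is measured as cAMP accumulation in an RXFP1-transfected HEK293T line under PDE4 inhibition. Values are scaled between buffer-only and 29 nM porcine relaxin, and EC50s come from standard Hill equation fits.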
gsp agonist: qHTS for Agonist of gsp, the Etiologic Mutation Responsible for Fibrous Dysplasia/McCune-Albright Syndrome: qHTS; gsp mutant cells, cAMP HTRF, 30 min; Potency, µM (highest dose often 76.9 µM), actives largely listed as activators; 340,000 compounds, 0.13% hits; AID 624287, 2012; active = well fitted activation curve with a large enough effect; inconclusive = small, poorly fitted or top-dose-only effect, or another doubt; inactive = no such curve, though single readings can be large or run the other way; cell line not stated here;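 also: phosphodiesterase inhibitor Ro 20-1724 added with compounds to block cAMP breakdown; nearly all actives have a fitted effect of over 60% in size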
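Cells in DMEM/10% FBS with G418 were pretreated with compounds in DMSO plus […] (300 uM stock) for 30 min at 37C. cAMP was measured by HTRF (cAMP-d2 plus anti-cAMP antibody-K) after 30 min at room temperature.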
gsp antagonist: qHTS for Antagonists of gsp, the Etiologic Mutation Responsible for Fibrous Dysplasia/McCune-Albright Syndrome: qHTS; gsp-mutant cells, cAMP HTRF, 30 min; Potency, µM (doses to about 76.9 µM), usual class: inhibitors; 340,000 compounds, 0.4% hits; AID 624288, 2012; calls by dose curve; cell line not stated here;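 also: intracellular cAMP measured with PDE inhibitor Ro 20-1724 present during compound exposure; nearly all actives have a fitted effect of over 65% in size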
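HTRF cAMP read-out (cAMP-d2 plus anti-cAMP antibody-K in lysis buffer, 30 min RT). Before lysis, cells are exposed to compounds with […] for 30 min at 37C in DPBS containing Ca/Mg, BSA and Tween 20.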
Each line names hits and unclear results; the compound was inactive in the other large screens. Only some compounds are listed: those with a hit (about 1.3% of all), similar ones and a draw of the others.

Cc1cc(/C=N\NC(=O)c2cccs2)c(C)n1-c1ccc2ncccc2c1	gsp antagonist 40µM
COc1ccccc1NC(=O)c1ccccc1Oc1ccccc1	gsp antagonist 5.62µM
O=C(N/N=C/c1ccco1)c1cc(-c2cccc3ccccc23)n[nH]1	none
COc1ccc(/C(O)=C2/C(=O)C(=O)N(Cc3cccnc3)C2c2ccncc2)cc1F (stereo not given)	none
CC1(C)CC(C(CCN(Cc2ccccc2)C(=O)c2ccco2)c2ccc(F)cc2)CCO1 (stereo not given)	gsp antagonist 28µM
CNC(=O)CSc1nnc(-c2ccncc2)n1Cc1ccccc1	Akt phos inh -112%
O=C(N/N=C/c1ccccc1C(=O)O)c1cc(-c2ccc3c4c(cccc24)CC3)n[nH]1	RXFP1 antagonist -65
O=C(NC(NNc1ccc([N+](=O)[O-])cc1)(C(F)(F)F)C(F)(F)F)c1ccccc1Cl	none
COc1ccc(N2C(=O)c3ccccc3C2=O)cc1	none
O=C(Nc1ccsc1C(=O)O)c1cccc(Oc2ccccc2)c1	RXFP1 antagonist -80, gsp antagonist inconclusive
CC(CNC(=O)CCCn1c(=O)c2cccn2c2ccccc21)c1ccccc1 (stereo not given)	RXFP1 antagonist -78 (no result: Akt phos inh, gsp agonist, gsp antagonist)
O=C(NNC(=O)c1cccc(S(=O)(=O)N2CCN(c3ccccc3)CC2)c1)c1ccc(Cl)cc1	gsp agonist 11µM (no result: RXFP1 antagonist)
Cc1ccc(NC(=S)NC2CCSc3ccccc32)cc1 (stereo not given)	RXFP1 antagonist -62
Cc1cccc(N(CC(=O)N(C)Cc2ccccc2)S(=O)(=O)c2ccccc2)c1C	none (no result: Akt phos inh, RXFP1 antagonist, gsp agonist, gsp antagonist)
CC(C)CN(C(=O)CSc1nncn1-c1ccccc1)c1c(N)n(CC(C)C)c(=O)[nH]c1=O	RXFP1 antagonist -60
O=C(CC(c1ccccc1)c1ccccc1O)NCc1ccccc1Cl (stereo not given)	gsp antagonist 35µM
Cc1cccc2sc(N(CCCN(C)C)C(=O)c3ccc4ncsc4c3)nc12	none
CCOC(=O)c1ccccc1NC(=O)c1cnc(N2CCOCC2)c2ccccc12	none (no result: Akt phos inh, gsp agonist, gsp antagonist)
CCOC(=O)c1sc(Nc2ccc(Br)cc2)nc1C	none
Cc1cc(C)n2cc(CSc3ncccc3C(=O)O)nc2n1	Akt phos inh -111%
COc1ccc(-n2cnnc2)cc1	Akt phos inh -123%
NC(=O)c1c(NC(=O)C2COc3ccccc3O2)sc2c1CCN(Cc1ccccc1)C2 (stereo not given)	RXFP1 antagonist -97
CCN(CC)S(=O)(=O)c1cc(C(=O)Nc2ccc(Cl)cn2)ccc1C	Akt phos inh -113.6%
COc1cc(C2C(C#N)=C(C)NC(C)=C2C#N)cc(OC)c1OC	gsp agonist 8.9µM
COc1ccc(NC(=O)C2=C(C)Nc3nc(SCc4ccc(C)cc4C)nn3C2c2cccc(OC)c2OC)cc1 (stereo not given)	none (no result: Akt phos inh, RXFP1 antagonist, gsp agonist, gsp antagonist)
C=CCn1c(C)cc(C(=O)CSc2nc3ccccc3c(=O)[nH]2)c1C	Akt phos inh -110%, gsp antagonist inconclusive
Cc1cc(Cl)ccc1OCC(=O)NNC(=O)C1CCN(c2ncnc3sc(C)c(C)c23)CC1	gsp antagonist 35µM
Cc1ccc(-c2csc(/C=C3/SC(C)C(=O)N3CC(=O)Nc3ccccc3F)n2)cc1 (stereo not given)	RXFP1 antagonist -84 (no result: RXFP1 ag)
Cn1nc(C(F)(F)F)c2cc(C(=O)Nc3ccc(F)cc3)sc21	none
CC(C)c1ccc(/C=N/n2nnnc2Nc2ccccc2)cc1	none
COc1ccc2c(CNC3CCC(C)CC3)c(C(=O)O)n(Cc3ccc(F)cc3)c2c1 (stereo not given)	none (no result: Akt phos inh, RXFP1 antagonist, gsp agonist, gsp antagonist)
CC(CCc1ccccc1)NC(=O)C1CCN(c2nnc(-n3cccc3)s2)CC1 (stereo not given)	gsp agonist 12.6µM (no result: RXFP1 antagonist)
CCCCn1nnnc1SCC(=O)NNC(=O)c1ccco1	none
COc1c(F)c(F)c(C(=O)Nc2ccc3oc(-c4ccncc4)nc3c2)c(F)c1F	gsp antagonist 28µM
